Measured values published in article PMC5540273 (PLoS ONE, 2017).

Assays:
Settings in all cases: concentration: 1 μM, replicates: in singlicate; n = 1
EPHA4 = tested on: EPHA4
EPHA5 = tested on: EPHA5
EPHA6 = tested on: EPHA6
EPHA7 = tested on: EPHA7
EPHA8 = tested on: EPHA8
EPHB1 = tested on: EPHB1
EPHB2 = tested on: EPHB2
EPHB3 = tested on: EPHB3
EPHB4 = tested on: EPHB4
EPHB6 = tested on: EPHB6
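Note: KINOMEscan kinase panel screen.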

| SMILES | %Inh (EPHA4) [%] | %Inh (EPHA5) [%] | %Inh (EPHA6) [%] | %Inh (EPHA7) [%] | %Inh (EPHA8) [%] | %Inh (EPHB1) [%] | %Inh (EPHB2) [%] | %Inh (EPHB3) [%] | %Inh (EPHB4) [%] | %Inh (EPHB6) [%] |
| --- | --- | --- | --- | --- | --- | --- | --- | --- | --- | --- |
| Fc1cc(Cl)ccc1Nc1ccnc2cc(I)ccc12 [GW551191] | 13 | 0 | 34 | 6 | 44 | 32 | 25 | 17 | 15 | 53 |
| CCn1c(-c2ccccn2)nc2cnccc21 [SB-736398] | 23 | 0 | 7 | 0 | 5 | 0 | 0 | 12 | 35 | 0 |
| Fc1cc(Cl)ccc1Nc1ccnc2cc(-c3ccc(CN4CCCCC4)o3)ccc12 [GW560116] | 0 | 0 | 24 | 0 | 30 | 12 | 10 | 0 | 12 | 51 |
| COc1ccc(C2=C(Nc3cccc(C(=O)O)c3)C(=O)NC2=O)cc1 [SB-390765] | 21 | 7 | 16 | 0 | 10 | 5 | 9 | 20 | 9 | 19 |
| Cc1c(O)cccc1Nc1ccnc2ccc(C(F)(F)F)cc12.Cl [GW466413] | 0 | 0 | 14 | 0 | 8 | 9 | 0 | 54 | 20 | 0 |
| O=C(O)COc1ncnc2cc(-c3ccc4[nH]ncc4c3)sc12 | 0 | 42 | 4 | 0 | 0 | 0 | 0 | 0 | 7 | 47 |
| COc1cc2nccc(Nc3ccc(NC(=O)c4ccc(C)cc4)c(O)c3)c2cc1OC.Cl [GW440132] | 0 | 0 | 3 | 2 | 5 | 6 | 0 | 12 | 10 | 19 |
| Cl.c1ccc(-c2n[nH]cc2-c2ccnc(-c3ccc(CN4CCOCC4)cc3)c2)nc1 [GW776245] | 16 | 11 | 5 | 15 | 19 | 10 | 30 | 13 | 17 | 0 |
| CS(=O)(=O)c1ccc(-c2c(-c3ncn[nH]3)sc(N3CCOCC3)c2C#N)cc1 | 27 | 27 | 32 | 0 | 0 | 6 | 0 | 36 | 42 | 17 |
| Cc1c(Cn2ccn3c(=O)cc(N4CCOCC4)nc23)cccc1C(F)(F)F [GSK2289044] | 6 | 0 | 0 | 0 | 0 | 21 | 0 | 5 | 9 | 0 |
| COc1cccc(NC(=O)NC2CCN(c3ccnc(Nc4ccc(F)cc4)n3)C2)c1 (stereo not shown) [GSK1379721] | 0 | 0 | 0 | 0 | 3 | 17 | 0 | 0 | 0 | 33 |
| COc1cccc(-c2cc(-c3c[nH]nc3-c3ccccn3)ccn2)c1 [GW680338] | 2 | 0 | 0 | 0 | 8 | 7 | 16 | 2 | 15 | 0 |
| Cc1cc(N2Cc3ccccc3C2)nc(Nc2ccc(S(=O)(=O)N3CCOCC3)cc2)n1.Cl [GSK1669917] | 0 | 0 | 0 | 0 | 7 | 0 | 0 | 0 | 6 | 10 |
| COC(=O)c1c(-c2ccccc2)c2cc(C(=O)O)ccc2c(=O)n1Cc1ccccc1 | 0 | 0 | 0 | 0 | 0 | 6 | 12 | 0 | 0 | 0 |
| COc1ccc(Nc2nccc(-c3cccc(NC(=O)c4cc5cc(F)ccc5[nH]4)c3)n2)cc1 [GSK1229782] | 6 | 0 | 11 | 10 | 26 | 32 | 14 | 25 | 32 | 25 |
| O=C(Nc1ccc2c(c1)OCO2)NC1CCN(c2ccnc(Nc3ccc(F)cc3)n2)C1 (stereo not shown) [GSK1379724] | 6 | 0 | 8 | 0 | 9 | 0 | 5 | 16 | 11 | 35 |
| Nc1ncnc2[nH]c(-c3ccccc3)nc12 [AH5015] | 23 | 0 | 8 | 29 | 25 | 0 | 8 | 16 | 19 | 25 |
| CN1C(=O)C(Nc2ccc(Cl)c(C(=O)O)c2)=C(c2ccc(Cl)cc2)C1=O [SB-404290] | 1 | 0 | 2 | 2 | 19 | 9 | 0 | 7 | 0 | 28 |
| Cc1ccc(-c2cc(-c3c[nH]nc3-c3ccccn3)ccn2)cc1 [GW684088] | 7 | 0 | 8 | 10 | 15 | 9 | 0 | 9 | 20 | 7 |
